Holding throughout (conditions): concentration: 1 μM, replicates: in singlicate; n = 1
The subject of test [1] is PRKCD.
The test system of test [2] is PRKCE.
For test [3], the system named is PRKCH.
For test [4], the system named is PRKCI.
For test [5], the system named is PRKCQ.
Test [6] relates to PRKD1.
The test system of test [7] is PRKD2.
Test [8] deals with PRKD3.
Test [9] concerns PRKG1.
The test system of test [10] is PRKG2.
The test system of test [11] is T1, PRKR.
T1 construct: gene EIF2AK2

The test system of test [12] is PRKX.
Test [13] relates to PRP4.
Test [14] concerns T2, PYK2.
T2 construct: gene PTK2B

The test system of test [15] is QSK.
In test [16] the test system is RAF1.
For test [17], the system named is RET.
Test [18] has as its system RIOK1.
Test [19] has as its system RIOK2.
The subject of test [20] is RIOK3.

The structures appear in SMILES notation.
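Further: KINOMEscan kinase panel screen.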

For the compound `CCCc1ccc(S(=O)(=O)NC2CCN(c3ccnc(Nc4ccc(OC)cc4)n3)C2)cc1` (stereo not drawn) [GSK1379737], the “%Inh” value in [1] was 0%; in test [2], 9%; in test [3], 0%; in test [4] it was 11%; in [5], 0%; in test [6] it was 0%. In addition, the “%Inh” value is on record as 3% in test [7]; 9% in [8]; 0% in test [9]; 0% in test [10]; 0% in test [11]; 0% in test [12]. Further, the “%Inh” value in [13] worked out at 60%; in [14], 10%; in test [15] it was 0%; in test [16], 0%; in test [17], 28%; in [18] it was 0%. Moreover, the “%Inh” value in test [19] and in test [20] was 0% each time.

With `O=C(CCO)NCCn1ccc2ncnc(Nc3ccc(Oc4cccc(C(F)(F)F)c4)c(Cl)c3)c21`, the “%Inh” value in test [1] was determined as 0%; in [2], 6%; in [3] it was 0%; in [4], 0%; in [5] it was 0%; in test [6], 0%. The “%Inh” value in test [7] was 5%; in test [8], 0%; in test [9], 13%; in test [10], 0%; in test [11] it was 0%; in test [12], 0%. Moreover, the “%Inh” value in test [13] was determined as 8%; in test [14] it was 0%; in test [15], 0%; in [16] it was 0%; in test [17] it was 0%; in [18], 0%. Also, the “%Inh” value in test [19] and in test [20] was 0% throughout.

On to `Fc1cccc(COc2ccc(Nc3ncnc4nn5ccccc5c34)cc2Cl)c1` [GW689066], for which the “%Inh” value in [1] stood at 0%; in test [2], 0%; in test [3], 0%; in test [4], 25%; in [5], 7%; in test [6], 0%. The “%Inh” value in test [7] came out at 0%; in test [8], 0%; in [9], 0%; in [10], 0%; in test [11] it was 0%; in test [12] it was 2%. Also, the “%Inh” value is 0% in test [13]; 0% in test [14]; 0% in [15]; 4% in test [16]; 0% in [17]; 20% in [18]. The “%Inh” value in test [19] and in [20] was 0% throughout.

For `O=C(NCCCN1CCCC1=O)c1cnc(NCc2cc(Cl)ccc2Cl)nc1NC1CCNCC1`, the “%Inh” value is reported as 13% in test [1]; 40% in test [2]; 0% in [3]; 0% in [4]; 0% in [5]; 3% in [6]. Besides, the “%Inh” value in test [7] amounted to 0%; in test [8], 29%; in test [9] it was 0%; in [10] it was 0%; in test [11], 0%; in test [12], 0%. The “%Inh” value in test [13] is reported as 2%; in [14], 0%; in test [15] it was 0%; in test [16], 0%; in [17], 8%; in [18], 0%. In addition, the “%Inh” value turned out to be 0% in [19] and 8% in test [20].

As for `CCC(CC)(CC)n1cnc2c(N)ncnc21` [SKF-97620], the “%Inh” value in [1] was 8%; in test [2], 47%; in test [3], 20%; in [4], 16%; in [5], 0%; in test [6] it was 0%. For the same compound, the “%Inh” value in test [7] was 8%; in test [8], 0%; in test [9] it was 14%; in test [10], 3%; in test [11], 0%; in test [12] it was 0%. The “%Inh” value in test [13] stood at 14%; in test [14] it was 7%; in test [15], 27%; in test [16], 7%; in test [17], 4%; in test [18] it was 21%. Moreover, the “%Inh” value came to 8% in [19] and 0% in test [20].

Regarding `CN1CCC(n2cnc(-c3ccc(F)cc3)c2-c2ccnc(NC3CCNCC3)n2)CC1` [SB-229482], the “%Inh” value in [1] turned out to be 1%; in test [2] it was 27%; in test [3] it was 0%; in [4], 0%; in test [5], 13%; in test [6], 0%. The “%Inh” value in test [7] was determined as 0%; in test [8], 0%; in test [9], 0%; in [10], 17%; in [11], 0%; in test [12] it was 0%. Moreover, the “%Inh” value in test [13] is 0%; in test [14] it was 11%; in test [15], 0%; in test [16], 46%; in test [17] it was 20%; in test [18], 25%. Besides, the “%Inh” value was 8% in test [19] and 22% in test [20].

With `CC(=O)Nc1n[nH]c2ncc(-c3ccccc3)cc12` [SB-548492], the “%Inh” value in [1] amounted to 7%; in test [2], 17%; in test [3], 10%; in [4], 0%; in [5], 0%; in [6], 0%. The “%Inh” value in [7] is reported as 0%; in test [8], 0%; in test [9], 30%; in test [10], 20%; in test [11], 8%; in test [12], 0%. Also, the “%Inh” value in test [13] was 1%; in test [14], 12%; in test [15], 21%; in test [16] it was 0%; in test [17], 0%; in test [18] it was 38%. Besides, the figures for the “%Inh” value in [19] and in test [20] were 17% and 31%, respectively.

In the case of `CNc1nccc(-c2c(-c3ccc(F)cc3)ncn2CCCN2CCOCC2)n1` [SB-222516], the “%Inh” value is given as 1% in test [1]; 5% in test [2]; 0% in test [3]; 20% in [4]; 0% in test [5]; 0% in [6]. Further, the “%Inh” value in test [7] was found to be 0%; in test [8], 0%; in [9], 14%; in test [10] it was 16%; in test [11] it was 0%; in [12] it was 0%. Besides, the “%Inh” value is given as 0% in test [13]; 4% in test [14]; 19% in test [15]; 0% in [16]; 7% in [17]; 25% in [18]. Also, the “%Inh” value came out at 0% in test [19] and 24% in test [20].

As for `COC(=O)c1c(-c2ccccc2)c2cc(Cl)ccc2c(=O)n1Cc1ccc(S(C)(=O)=O)cc1`, the “%Inh” value in test [1] came to 0%; in test [2], 0%; in test [3], 0%; in [4], 8%; in test [5] it was 19%; in test [6], 33%. For the same compound, the “%Inh” value is 0% in test [7]; 0% in [8]; 0% in [9]; 12% in test [10]; 0% in [11]; 16% in test [12]. For the same compound, the “%Inh” value in test [13] stood at 1%; in test [14] it was 0%; in test [15], 0%; in test [16], 49%; in test [17], 2%; in [18] it was 0%. In addition, the “%Inh” value in test [19] is recorded as 29%; in test [20], 0%.

For `O=C(Nc1ccccc1F)NC1CCN(c2ccnc(Nc3ccc(F)cc3)n2)C1` (stereo not drawn) [GSK1379722], the “%Inh” value in test [1] is reported as 0%; in test [2] it was 13%; in [3], 30%; in test [4], 10%; in [5] it was 23%; in test [6], 0%. Also, the “%Inh” value was found to be 0% in test [7]; 0% in [8]; 0% in test [9]; 0% in [10]; 0% in test [11]; 17% in test [12]. Also, the “%Inh” value in [13] turned out to be 27%; in test [14], 0%; in test [15], 15%; in test [16], 19%; in [17], 8%; in test [18] it was 24%. The results for the “%Inh” value in [19] and in [20] were 0% and 15%, respectively.

On to `NC(=O)c1sc(-n2cnc3ccccc32)cc1OCc1ccccc1F` [GSK1024306], for which the “%Inh” value in test [1] was found to be 0%; in [2], 12%; in test [3] it was 17%; in test [4], 0%; in test [5], 0%; in test [6] it was 0%. In addition, the “%Inh” value in test [7] was determined as 7%; in test [8], 0%; in test [9], 12%; in test [10] it was 0%; in test [11], 0%; in test [12], 3%. Further, the “%Inh” value in [13] worked out at 2%; in [14] it was 40%; in [15] it was 0%; in [16] it was 0%; in test [17], 24%; in test [18], 77%. For the same compound, the “%Inh” value was found to be 79% in [19] and 65% in test [20].

Take `Cl.O=S(=O)(c1cccc(F)c1)c1ccc(Nc2ncnc3cc(Br)sc23)cc1Cl` [GSK306886]: the “%Inh” value is given as 0% in test [1]; 45% in [2]; 0% in test [3]; 0% in [4]; 0% in test [5]; 7% in test [6]. For the same compound, the “%Inh” value is reported as 13% in [7]; 4% in test [8]; 0% in test [9]; 23% in [10]; 0% in test [11]; 24% in [12]. Moreover, the “%Inh” value in [13] is reported as 13%; in [14] it was 0%; in [15], 0%; in [16] it was 10%; in [17], 97.9%; in test [18] it was 9%. Moreover, the “%Inh” value in [19] is 3%; in test [20], 22%.

Consider `CSc1ccc(NC2=C(c3ccccc3Cl)C(=O)NC2=O)cc1` [SB-342411], for which the “%Inh” value in test [1] is given as 26%; in test [2], 0%; in [3], 7%; in test [4] it was 0%; in [5] it was 0%; in [6], 5%. For the same compound, the “%Inh” value is listed as 2% in test [7]; 28% in [8]; 0% in test [9]; 13% in test [10]; 0% in test [11]; 0% in [12]. Further, the “%Inh” value in test [13] is 0%; in test [14], 0%; in [15], 8%; in test [16], 15%; in test [17], 14%; in [18] it was 16%. The “%Inh” value in test [19] and in [20] was 0% throughout.

With `Nc1n[nH]c2nnc(-c3ccccc3)cc12` [SB-517389], the “%Inh” value in test [1] came to 0%; in test [2], 9%; in [3] it was 23%; in test [4], 18%; in [5], 0%; in test [6] it was 0%. Moreover, the “%Inh” value in test [7], in [8], in test [9], in [10], in [11] and in [12] was 0% in each case. The “%Inh” value in test [13] amounted to 33%; in test [14] it was 0%; in [15], 0%; in [16], 6%; in [17] it was 88%; in test [18], 26%. Also, the “%Inh” value in test [19] and in test [20] was 0% in each case.

Regarding `Cc1ccc(NC(=O)c2cccc(C#N)c2)cc1-c1ccc(C(=O)Nc2ccncc2)cc1` [GSK1398463], the “%Inh” value in [1] was determined as 7%; in test [2], 5%; in test [3], 27%; in [4] it was 0%; in test [5], 0%; in [6], 0%. In addition, the “%Inh” value is 12% in test [7]; 31% in [8]; 2% in test [9]; 0% in [10]; 0% in [11]; 14% in test [12]. For the same compound, the “%Inh” value in test [13] was 0%; in [14] it was 1%; in test [15], 3%; in [16], 51%; in [17], 7%; in test [18], 21%. Besides, the “%Inh” value in test [19] and in test [20] was 0% throughout.

The values above are taken from article PMC5540273 (PLoS ONE, 2017).
